The results in this text go back to PubChem BioAssay (NCATS).

Records with an inconclusive call do not appear. Entries that show only a call come without a potency. Activity calls are given as the source filed them. Calls follow the shape of the full dose curve.

A short description of the experiment: Natriuretic polypeptide receptor (hNpr1) antagonism - Pilot counterscreen GloSensor control cell line (AID 1347045). The note with it: HEK293 cGMP GloSensor cells, SNP-stimulated luminescence, 20 min; series mostly up to 38.3 µM. An outline of the steps: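 This counterscreen uses HEK293 cells expressing the GIP/pGS-40F cGMP biosensor. Compound-treated cells are challenged with 50 uM sodium nitroprusside, and the luciferase signal is compared before and after stimulation.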
As to `CN(C(=O)CCCOc1ccc2[nH]c(=O)ccc2c1)C1CCCCC1`, the Potency result was “inactive”.
To `CCn1nc(C(=O)O)c(=O)c2cc3c(cc21)OCO3` belongs “inactive”.
Next, `CN1CCN(C2=Nc3ccccc3Oc3ccc(Cl)cc32)CC1`: “inactive”; `NC(N)=N/N=C/c1c(Cl)cccc1Cl`: “inactive”.
To `Fc1ccc(C(c2ccc(F)cc2)N2CCN(C/C=C/c3ccccc3)CC2)cc1` belongs “inactive”; to `CCCCNC(=O)NS(=O)(=O)c1ccc(C)cc1`, “inactive”.
As to `CCC(=O)c1ccc2c(c1)N(CCCN(C)C)c1ccccc1S2`, the Potency entry was “inactive”.
For `COc1ccc(CCN(C)CCCC(C#N)(c2cc(OC)c(OC)c(OC)c2)C(C)C)cc1OC` (configuration not stated), the Potency entry is “inactive”.
To `CN(C)C(=O)Oc1ccc[n+](C)c1` belongs “inactive”; to `c1cnc(N2CCN(Cc3ccc4c(c3)OCO4)CC2)nc1`, “inactive”.
To `CCOC(=O)c1cnc2c(cnn2CC)c1NN=C(C)C` belongs “inactive”.
To `CCc1cccc(N(C)C(N)=Nc2cccc3ccccc23)c1` belongs “inactive”.
